Results on twelve compounds are retold here after PubChem BioAssay (NCATS).

The target in assay [1] is Glucocorticoid receptor (Homo sapiens) (UniProt P04150). Description: GR-GFP Redistribution (AID 450). Note: potency is the fitted concentration of half-maximal effect.
The target is the same in assay [2]. Description: GR-EFC Redistribution (AID 451; calls by dose curve; note: potency is the fitted concentration of half-maximal effect). As to conditions: CHO-K1 GR-EFC translocation, beta-gal luminescence, 2 h. The procedure, abridged:
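CHO-K1 cells expressing nuclear EA and GR-ED fragments of b-gal; compounds titrated up to 46 uM final, 2 h at 37 C. GR nuclear translocation read as complemented b-gal luminescence after 1 h RT detection.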

For assay [3], the target named is Mitogen-activated protein kinase 10 (Mus musculus) (UniProt Q61831). Description: JNK3 AlphaScreen Assay (AID 530; active = well fitted curve in either direction with a large enough effect, not every such curve was filed as active;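 note: kinase came from lysate of stimulated human HepG2 cells; signal reports phosphorylation of biotinylated GST-cJun 1-79 at Ser73 with 10 µM ATP; series mostly up to about 57 µM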). The procedure, abridged:
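qHTS format: compounds tested as titrations against IL-1beta/TNF-alpha-activated HepG2 lysate JNK3 with biotin-GST-cJun substrate and 10 uM ATP at room temperature. Loss of anti-phospho-cJun AlphaScreen signal indicates inhibition.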
Background: Bead proximity is the source of the signal in Alpha formats.

In assay [4] the target is 3',5'-cyclic-AMP phosphodiesterase 4B (Homo sapiens) (UniProt Q07343). Description: qHTS Assay for Inhibitors of PDE-IV (AID 607; active = well fitted activation curve with a large enough effect in the main read-out, with a control signal flat, not every such curve was filed as active). The procedure, abridged: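 The readout is membrane depolarisation from a cAMP-sensing CNG channel, detected with a potential dye at ex 535/em 590. Cells were HEK293-derived (endogenous PDE-IV) at 1000 cells/well, titrated up to 22.9 uM final.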
Chain of 3',5'-cyclic-AMP phosphodiesterase 4B (Homo sapiens) (Q07343 whole entry, looked up): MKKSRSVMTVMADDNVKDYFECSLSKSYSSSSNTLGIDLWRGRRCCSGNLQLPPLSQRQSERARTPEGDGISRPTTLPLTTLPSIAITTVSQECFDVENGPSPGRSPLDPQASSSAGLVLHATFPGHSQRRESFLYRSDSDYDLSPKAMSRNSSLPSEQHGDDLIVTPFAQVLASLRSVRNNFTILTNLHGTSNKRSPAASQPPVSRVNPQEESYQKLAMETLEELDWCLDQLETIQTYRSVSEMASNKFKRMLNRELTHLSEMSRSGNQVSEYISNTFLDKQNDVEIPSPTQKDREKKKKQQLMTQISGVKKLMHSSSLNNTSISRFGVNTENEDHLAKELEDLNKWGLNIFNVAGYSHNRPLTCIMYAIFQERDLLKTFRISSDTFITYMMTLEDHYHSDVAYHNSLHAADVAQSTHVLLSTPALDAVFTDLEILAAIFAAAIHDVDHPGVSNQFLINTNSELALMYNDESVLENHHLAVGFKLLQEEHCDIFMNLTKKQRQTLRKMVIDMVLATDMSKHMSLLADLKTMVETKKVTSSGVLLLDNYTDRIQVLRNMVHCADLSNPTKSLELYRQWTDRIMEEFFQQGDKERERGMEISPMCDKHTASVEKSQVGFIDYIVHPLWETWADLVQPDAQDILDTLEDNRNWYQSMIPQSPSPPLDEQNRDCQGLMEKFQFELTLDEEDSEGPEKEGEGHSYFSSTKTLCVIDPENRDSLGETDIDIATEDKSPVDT
For orientation: qHTS replaces the single test concentration by a dilution series.

In assay [5] the target is Cytochrome P450 2C9 (Homo sapiens) (UniProt P11712). Description: qHTS Assay for Inhibitors and Substrates of Cytochrome P450 2C9 (AID 883; active = well fitted curve in the direction sought with a large enough effect; an effect the other way counts as inactive or inconclusive; note: nearly all actives have a fitted effect of over 60% in size; note: potency is the fitted concentration of half-maximal effect). In short, it runs like this: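 10nM CYP2C9 + 100uM Luciferin-H (=KM), 25mM KPO4; cpd 10 min 37C; NADPH regen, 60 min 37C; stop/detect with P450 Glo-Buffer 20 min; luminescence. Norm. to 57uM sulphaphenazole as full inhibition.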
Chain of Cytochrome P450 2C9 (Homo sapiens) (P11712 whole entry, looked up): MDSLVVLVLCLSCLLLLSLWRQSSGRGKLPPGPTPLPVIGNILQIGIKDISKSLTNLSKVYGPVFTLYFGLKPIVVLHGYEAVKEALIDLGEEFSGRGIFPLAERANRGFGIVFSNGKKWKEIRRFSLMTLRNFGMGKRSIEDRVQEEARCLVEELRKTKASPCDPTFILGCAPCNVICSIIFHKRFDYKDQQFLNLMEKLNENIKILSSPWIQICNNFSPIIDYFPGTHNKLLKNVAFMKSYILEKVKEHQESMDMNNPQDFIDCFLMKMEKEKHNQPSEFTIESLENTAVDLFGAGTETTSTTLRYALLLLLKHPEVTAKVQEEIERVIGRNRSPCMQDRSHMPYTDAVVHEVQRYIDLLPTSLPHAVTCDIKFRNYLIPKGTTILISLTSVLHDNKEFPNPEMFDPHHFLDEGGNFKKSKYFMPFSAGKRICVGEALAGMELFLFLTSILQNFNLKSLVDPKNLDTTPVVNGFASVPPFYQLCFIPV
The target of assay [6] is Cytochrome P450 2D6 (Homo sapiens) (UniProt P10635). Description: qHTS Assay for Inhibitors and Substrates of Cytochrome P450 2D6 (AID 891; active = well fitted curve in the direction sought with a large enough effect; an effect the other way counts as inactive or inconclusive;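 note: luciferin methyl ether substrate demethylated by CYP2D6 with NADPH regeneration; nearly all actives have a fitted effect of over 60% in size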). In short, it runs like this:
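Human CYP2D6 (5 nM) with 30 uM Luciferin-ME EGE (at Km) in 100 mM KPO4, compound preincubated 10 min, then NADPH regeneration system for 60 min at room temperature. Luciferin read by luminescence; normalized to 1.43 uM quinidine.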

The target in assay [7] is Cytochrome P450 2C19 (Homo sapiens) (UniProt P33261). Description: qHTS Assay for Inhibitors and Substrates of Cytochrome P450 2C19 (AID 899; active = well fitted curve in the direction sought with a large enough effect; an effect the other way counts as inactive or inconclusive; note: nearly all actives have a fitted effect of over 60% in size; note: potency is the fitted concentration of half-maximal effect). In short, it runs like this: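 Luminescent read-out of luciferin formed from Luciferin-H EGE (10uM, equal to KM). Enzyme 5nM in 50mM KPO4; compound added, 10 min at 37C, then NADPH regenerating system for 60 min at 37C. Full inhibition defined by 57uM ketoconazole.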
Chain of Cytochrome P450 2C19 (Homo sapiens) (P33261 whole entry, looked up): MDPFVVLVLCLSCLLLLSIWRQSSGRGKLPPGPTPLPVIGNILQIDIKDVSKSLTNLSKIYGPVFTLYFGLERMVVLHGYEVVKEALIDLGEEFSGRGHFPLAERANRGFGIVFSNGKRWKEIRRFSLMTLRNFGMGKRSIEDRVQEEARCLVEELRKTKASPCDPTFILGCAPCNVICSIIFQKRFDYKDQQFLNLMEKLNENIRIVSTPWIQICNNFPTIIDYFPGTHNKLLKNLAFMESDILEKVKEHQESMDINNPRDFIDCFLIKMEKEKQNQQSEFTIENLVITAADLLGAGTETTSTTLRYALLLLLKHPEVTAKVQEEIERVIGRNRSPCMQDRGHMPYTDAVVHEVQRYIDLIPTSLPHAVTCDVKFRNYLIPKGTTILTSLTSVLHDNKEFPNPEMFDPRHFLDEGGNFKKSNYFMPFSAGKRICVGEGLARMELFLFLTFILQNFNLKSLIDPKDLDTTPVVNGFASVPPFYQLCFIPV

For assay [8], the target named is Cytochrome P450 3A4 (Homo sapiens) (UniProt P08684). Description: qHTS Assay for Inhibitors and Substrates of Cytochrome P450 3A4 (AID 884; active = well fitted curve in the direction sought with a large enough effect; an effect the other way counts as inactive or inconclusive; note: potency is the fitted concentration of half-maximal effect; nearly all actives have a fitted effect of over 50% in size). The procedure, abridged: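 20 nM human CYP3A4 with 25 uM Luciferin-PPXE (at KM) in 200 mM KPO4, preincubated 10 min with compound; NADPH regeneration started a 60 min RT reaction. Luciferin detected by luminescence, normalized to 57 uM ketoconazole as full inhibition.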
Chain of Cytochrome P450 3A4 (Homo sapiens) (P08684 whole entry, looked up): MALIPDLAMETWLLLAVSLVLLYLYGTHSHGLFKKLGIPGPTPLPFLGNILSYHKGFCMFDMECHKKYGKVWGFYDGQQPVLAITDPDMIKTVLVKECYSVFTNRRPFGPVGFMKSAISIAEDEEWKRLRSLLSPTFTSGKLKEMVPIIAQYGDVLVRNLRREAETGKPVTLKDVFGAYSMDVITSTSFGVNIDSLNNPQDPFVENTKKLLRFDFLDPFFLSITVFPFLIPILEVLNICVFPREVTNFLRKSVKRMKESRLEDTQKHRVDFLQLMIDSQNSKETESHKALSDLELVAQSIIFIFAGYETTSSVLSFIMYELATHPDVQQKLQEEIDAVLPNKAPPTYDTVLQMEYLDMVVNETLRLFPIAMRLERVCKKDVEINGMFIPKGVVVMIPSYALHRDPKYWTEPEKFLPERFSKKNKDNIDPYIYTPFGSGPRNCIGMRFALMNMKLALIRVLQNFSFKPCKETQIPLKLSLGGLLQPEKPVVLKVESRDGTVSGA

For assay [9] the target is unchanged. Description: qHTS Assay for Activators of Cytochrome P450 3A4 (AID 885; active = well fitted curve in the direction sought with a large enough effect; an effect the other way counts as inactive or inconclusive; note: nearly all actives have a fitted effect of over 65% in size). The procedure, abridged: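 Steps: enzyme/substrate mix dispensed; compound added, 10 min RT; NADPH regeneration solution added, 60 min RT; luciferin detection buffer stops reaction; 20 min later luminescence measured.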
The target of assay [10] is DNA dC->dU-editing enzyme APOBEC-3G (Homo sapiens) (UniProt Q9HC16). Description: qHTS for inhibitors of Vif-A3G interactions: Validation (AID 588379; active = well fitted curve in the direction sought with a large enough effect; an effect the other way counts as inactive or inconclusive). The procedure, abridged:
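HeLa cells stably expressing Vif and A3G-eYFP, 700 cells/well, incubated overnight at 37 deg C, then exposed to compound overnight at 37 deg C. Inhibition of Vif-mediated degradation read as increased yellow fluorescence (Ex 488/Em 500-530) by laser-scanning cytometry.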

Values without a mark were called inactive. Inconclusive results are not listed. Activity calls are given as the source filed them.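 Rule for the calls, unless noted: active = compounds whose dose series gives a full or clear partial fitted curve of increased nuclear translocation; inconclusive = weak partial curve or effect only at the top dose; inactive = no dose-dependent translocation response.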

Chain of Glucocorticoid receptor (Homo sapiens) (P04150 whole entry, looked up): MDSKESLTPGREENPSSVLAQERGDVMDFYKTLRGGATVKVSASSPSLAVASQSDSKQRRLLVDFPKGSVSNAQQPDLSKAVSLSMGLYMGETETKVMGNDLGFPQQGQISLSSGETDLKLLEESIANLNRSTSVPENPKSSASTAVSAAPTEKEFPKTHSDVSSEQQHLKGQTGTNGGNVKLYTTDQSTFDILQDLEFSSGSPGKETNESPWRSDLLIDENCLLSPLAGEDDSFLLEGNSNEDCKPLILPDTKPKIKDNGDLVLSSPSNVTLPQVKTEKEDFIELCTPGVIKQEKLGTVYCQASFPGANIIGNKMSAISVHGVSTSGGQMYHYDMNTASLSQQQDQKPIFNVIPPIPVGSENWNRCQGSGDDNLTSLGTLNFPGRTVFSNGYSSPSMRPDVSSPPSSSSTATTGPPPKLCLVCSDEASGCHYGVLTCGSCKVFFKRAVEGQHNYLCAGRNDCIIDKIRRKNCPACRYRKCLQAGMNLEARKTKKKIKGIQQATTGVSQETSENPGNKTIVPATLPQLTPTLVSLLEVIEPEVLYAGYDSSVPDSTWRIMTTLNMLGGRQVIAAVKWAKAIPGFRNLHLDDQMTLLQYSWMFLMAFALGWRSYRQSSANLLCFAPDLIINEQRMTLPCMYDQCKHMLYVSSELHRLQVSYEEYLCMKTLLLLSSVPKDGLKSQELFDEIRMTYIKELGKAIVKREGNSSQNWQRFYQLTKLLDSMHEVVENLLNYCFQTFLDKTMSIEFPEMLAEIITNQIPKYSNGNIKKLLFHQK
Chain of Cytochrome P450 2D6 (Homo sapiens) (P10635 whole entry, looked up): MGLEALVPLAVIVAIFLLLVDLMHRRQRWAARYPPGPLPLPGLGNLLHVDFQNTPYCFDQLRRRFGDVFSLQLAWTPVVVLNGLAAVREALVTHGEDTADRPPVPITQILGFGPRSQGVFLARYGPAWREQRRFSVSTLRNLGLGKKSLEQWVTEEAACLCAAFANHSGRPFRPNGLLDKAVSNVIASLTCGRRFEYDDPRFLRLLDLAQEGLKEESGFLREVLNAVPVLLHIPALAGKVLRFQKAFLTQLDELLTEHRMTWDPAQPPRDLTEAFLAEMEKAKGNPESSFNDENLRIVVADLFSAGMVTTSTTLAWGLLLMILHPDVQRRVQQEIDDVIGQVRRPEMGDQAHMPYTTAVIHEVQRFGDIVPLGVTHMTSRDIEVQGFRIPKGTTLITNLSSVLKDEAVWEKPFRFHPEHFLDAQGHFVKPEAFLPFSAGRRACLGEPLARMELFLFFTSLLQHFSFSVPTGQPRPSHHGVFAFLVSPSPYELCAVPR
Chain of DNA dC->dU-editing enzyme APOBEC-3G (Homo sapiens) (Q9HC16 whole entry, looked up): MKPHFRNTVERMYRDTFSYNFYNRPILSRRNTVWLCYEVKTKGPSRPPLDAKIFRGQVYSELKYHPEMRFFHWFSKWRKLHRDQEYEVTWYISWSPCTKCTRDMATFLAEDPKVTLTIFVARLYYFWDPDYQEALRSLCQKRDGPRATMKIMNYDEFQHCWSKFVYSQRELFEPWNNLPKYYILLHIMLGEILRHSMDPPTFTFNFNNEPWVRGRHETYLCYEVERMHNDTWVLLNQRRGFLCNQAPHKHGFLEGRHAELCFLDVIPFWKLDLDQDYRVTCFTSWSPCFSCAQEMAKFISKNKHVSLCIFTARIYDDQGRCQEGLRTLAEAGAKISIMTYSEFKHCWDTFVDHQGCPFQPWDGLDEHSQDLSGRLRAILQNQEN

Consider `CN1C[C@H](C(=O)N[C@]2(C)O[C@@]3(O)[C@H]4CCCN4C(=O)[C@@H](Cc4ccccc4)N3C2=O)C[C@H]2c3cccc4[nH]cc(c34)C[C@@H]21`, for which the Potency in assay [1] and in [2] was greater than 46 µM throughout. Besides, the Potency result in assay [3] and in assay [4] was “inactive” each time.
Consider `COc1ccc(CNc2oc(COc3ccccc3Cl)nc2C#N)cc1`, for which the Potency in assay [1] is greater than 20.6 µM.
With `CC(=O)O[C@H]1C(=O)[C@]2(C)[C@H]([C@H](OC(=O)c3ccccc3)[C@@]3(O)C[C@H](OC(=O)[C@@H](O)[C@@H](NC(=O)c4ccccc4)c4ccccc4)C(C)=C1C3(C)C)[C@]1(OC(C)=O)CO[C@@H]1C[C@@H]2O`, in assay [1], the Potency is greater than 46 µM. Moreover, the Potency entry in assay [3] and in assay [4] was “inactive” each time.
Consider `Oc1c(Cl)cc(Cl)cc1CNc1ccc(Br)cn1`, for which the Potency in [1] is greater than 20.6 µM.
Take `C[C@@H]1C(=O)O[C@H]2[C@@H](O)[C@@]34[C@H]5C[C@H](C(C)(C)C)[C@@]36[C@H](OC(=O)[C@@H]6O)O[C@@]4(C(=O)O5)[C@@]12O`: the Potency in [1] and in assay [2] was greater than 46 µM each time. Moreover, the Potency entry in [3] and in [4] was “inactive” in each case.
Regarding `C=C[C@@]1(C)C=C2CC[C@@H]3[C@](C)(CCC[C@@]3(C)C(=O)O)[C@H]2CC1`, the Potency was greater than 46 µM in assay [1], greater than 46 µM in assay [2] and 6.31 µM (active) in assay [5]. Moreover, the Potency entry in assay [3], in assay [4] and in assay [6] was “inactive” each time.
For `C=C/C(=C\C)C[C@@H](CC(=O)N[C@@H](CCC(=O)O)CC(=O)O)NC(=O)[C@@H]1CNCC[C@H]1NC(=O)C[C@@H](NC(=O)C[C@H](Cc1ccccc1)NC(=O)[C@@H]1CCCC[C@H]1N)C(C)C`, the Potency in assay [2] was greater than 46 µM. The Potency result in [3], in assay [4], in [5], in assay [6] and in assay [7] was “inactive” each time.
Turning to `O=C(O)CCCC[C@@H]1SC[C@H]2NC(=O)N[C@H]12`, the Potency in assay [1] and in assay [2] was greater than 46 µM in each case.
In the case of `COc1cccc(-c2nc(NC(C)C)c3ccccc3n2)c1O`, the Potency in assay [1] was greater than 20.6 µM.
In the case of `C=C1C[C@@]23C[C@]1(O)CC[C@@H]2[C@]12C=C[C@@H](O)[C@@](C)(C(=O)O1)[C@@H]2[C@@H]3C(=O)O`, the Potency in [1] and in assay [2] was greater than 46 µM each time. The Potency entry in [3] was “inactive”.
Regarding `C[C@H]1[C@H](C)CC[C@@]2(C(=O)O)CC[C@]3(C)C(=CC[C@@H]4[C@@]5(C)CC[C@H](O)C(C)(C)[C@@H]5CC[C@@]43C)[C@@H]12`, the Potency in [1] and in [2] was greater than 46 µM each time. The Potency result in [3] and in [4] was “inactive” each time.
In the case of `O=c1cc(-c2ccccc2)oc2c1ccc1ccccc12`, the Potency in assay [1] was greater than 46 µM; in assay [2] it was greater than 46 µM; in assay [8] it was 12.6 µM (active); in assay [7] it was 2 µM (active). Besides, the Potency result in [9] was “inactive”. Further, the call in assay [10] was inactive.
